Experimental data: PubChem BioAssay AID463173 (ICCB-Longwood Screening Facility, Harvard Medical School, 2010)
Out of some 52,000 compounds screened, about 4,300 (8.3%) were called active. Rule as the data show it: active = survival mostly below about 52% (no sharp cut-off); inactive = mostly above about 56%. The full list was thinned out, with actives kept by preference.

system: DeltatarO mutant; assay: S. aureus survival, RN4220 and DeltatarO strains – OD600, teichoic acid synthesis inhibitors, primary screen (AID 463173); details: S. aureus RN4220 wild type/DeltatarO growth, OD600, 18 h, stronger effect = lower value, screened at 18.75 µg/mL (by protocol)

Compound	survival
CCc1ccc(CNC(=O)c2ccc3nc(C(C)C)oc3c2)cc1	82% (inactive)
CCCCNC(=O)CCCn1c(=O)c2ccccc2n(Cc2cccc(Cl)c2)c1=O	100% (inactive)
COc1ccccc1NC(=O)c1cc(=O)c2ccc(C)c(C)c2o1	41% (active)
O=C(Cn1ccc2cc(S(=O)(=O)N3CCCCCC3)ccc21)NCc1ccccc1Cl	77% (inactive)
CCC(=O)N1CCc2cc(S(=O)(=O)NC(CC(C)C)C(=O)NCc3ccc(F)cc3)ccc21 (stereo not given)	80% (inactive)
Cc1nn(C(=O)c2ccccc2)c(C)c1Sc1ccc(Cl)cc1	10% (active)
CCN(CC)CCNc1nc2c(c(=O)n(C)c(=O)n2C)n1CCc1ccccc1	103% (inactive)
Cc1c(Cl)cccc1-n1ncc(C(=O)N2CCc3ccccc3C2)c1C1CCN(C(=O)OC(C)(C)C)CC1	85% (inactive)
CCOC(=O)N1CCN(C(=O)c2ccc3c(c2)N(Cc2cccc(Cl)c2)C(=O)c2ccccc2S3=O)CC1 (stereo not given)	102% (inactive)
Cc1ccc(NC(=O)CSc2ccc(-c3ccccn3)nn2)cc1F	49% (inactive)
CCc1ccc(NC(=O)C(=O)NCCc2csc(-c3ccc(C(F)(F)F)cc3)n2)cc1	99% (inactive)
CCOc1ccc(NC(=O)NCCN2CCN(c3cccc(C)c3C)CC2)cc1	60% (inactive)
Cc1ccccc1CNC(=O)Nc1ccc2c(c1)N(C)C(=O)c1ccccc1S2	63% (active)
CCOC(=O)c1c(C)[nH]c(CCC(=O)NCc2ccccc2Cl)c1C	98% (inactive)
COc1ccc(-n2nc(C)c3c(C(F)(F)F)cc(-c4cccnc4)nc32)cc1	56% (inactive)
CC(=O)Nc1ccccc1-c1nc2ccccc2n(CC(=O)Nc2cccc(C(F)(F)F)c2)c1=O	45% (active)
Cc1ccc(Cl)cc1N1CCN(c2nc3ccccc3c3nc(-c4cccnc4)nn23)CC1	114% (inactive)
Cc1csc(=Nc2ccccc2)n1-c1ccccc1	81% (inactive)
CNC(=O)c1ccc(NC(=O)COc2ccc(-c3nn(C)c(=O)c4ccccc34)cc2)cc1	62% (active)
CC(=O)N1CCCC1c1nc2ccccc2n1Cc1ccc(F)cc1 (stereo not given)	85% (inactive)
Cc1cccc(-c2nc3c4ccccc4n(Cc4cccc(Cl)c4)c(=O)n3n2)c1	97% (inactive)
COc1cc(NC(=O)c2ncn(-c3ccccc3)n2)cc(OC)c1	63% (inactive)
O=C(Cn1ncc2c3ccccc3n(Cc3cccc(Cl)c3)c2c1=O)Nc1ccc(F)cc1F	103% (inactive)
CN(C)c1ccc(CNC(=O)CN(C)S(=O)(=O)c2ccc3c(c2)c(=O)n(C)c(=O)n3C)cc1	97% (inactive)
Cc1ccc(Sc2c(C)nn(C(=O)COc3ccccc3Br)c2C)cc1	88% (inactive)

Compound	survival
CCOc1ccc(CNC(=O)c2ccccc2NC(=O)c2nsc3ccccc23)cc1	-5% (active)
Cc1c2cnn(CC(=O)N3CCN(c4ccccc4)CC3)c(=O)c2c(C)n1Cc1ccc(F)cc1	67% (inactive)
COc1cc(CN2CCN(C(=O)c3cccc4ccccc34)CC2)cc(OC)c1OC	72% (inactive)
CCCCOc1ccc(C(=O)NCCc2csc(-c3cccc(F)c3)n2)cc1	96% (inactive)
CCOC(=O)c1cc(NC(=O)c2ccc(F)cc2)c(=O)n2c1oc1ccccc12	54% (inactive)
COc1ccc(NC(=O)Cn2c(SCc3ccc(F)cc3)nc3cccnc32)cc1OC	74% (inactive)
Nc1ncnc2nc(SCCO)[nH]c12	63% (active)
COc1ccc(C)cc1NCc1nnc2n1CCCCC2	20% (active)
Cn1c(O)c(N=NC(=O)c2ccccc2)c2ccccc21	105% (inactive)
Cc1cc(C)cc(NC(=O)CCCc2nc(-c3ccccc3Cl)no2)c1	89% (inactive)
COc1ccccc1NC(=O)CSc1oc(-c2ccccc2)nc1S(=O)(=O)c1ccccc1	145% (inactive)
CCN(CCCNC(=O)c1c(C)oc2ncn(CC(C)C)c(=O)c12)Cc1ccccc1	83% (inactive)
CC(C(=O)N1CCCC1)N1CCN(c2ccc(F)cc2)CC1 (stereo not given)	87% (inactive)
CCOC(=O)c1[nH]c2ccccc2c1NC(=O)c1ccccc1OC	51% (active)
Cc1ccc(NC(=O)c2cccc(NC(=O)N3CCSc4ncccc43)c2)cc1Cl	88% (inactive)
COc1ccccc1C(=O)Nc1cccc(C(=O)OCc2cc(=O)n3ccsc3n2)c1	-4% (active)
Cc1ccccc1-c1nn2c(=O)cc(CN3CCN(C(=O)c4ccccc4Br)CC3)nc2s1	116% (inactive)
Cc1ccc2nc(COc3ccccc3NC(=O)c3ccccc3F)cc(=O)n2c1	85% (inactive)
CCOC(=O)c1c(-c2ccccc2)oc2ccc(NS(=O)(=O)c3ccc(OC)cc3)cc12	60% (inactive)
Cc1ccc(C(C)C)cc1S(=O)(=O)Nc1ccccn1	101% (inactive)
CCOC(=O)c1ccc(CN(Cc2ccc(Cl)cc2Cl)S(=O)(=O)c2cccc(Cl)c2)cc1	80% (inactive)
CCOCCc1nn2c(=O)cc(COC(=O)c3cccc(C)c3)nc2s1	-5% (active)
O=C1c2ccccc2-c2nc3ccccc3c(=O)n21	106% (inactive)
CCOc1ccc(CNC(=O)C(C)n2ncn3cccc3c2=O)cc1 (stereo not given)	69% (inactive)
Fc1ccc(Br)cc1C1C=C(c2ccc(Br)cc2)Nc2nnnn21 (stereo not given)	91% (inactive)

Compound	survival
CCOc1ccc(S(=O)(=O)Nc2ccc3c(c2)CCCN3S(=O)(=O)c2ccc(C)cc2)cc1	88% (inactive)
Cc1nc(N2CCCC2)ncc1C(=O)Nc1ccc(F)cc1F	90% (inactive)
O=C(O)c1ccc(C2Nc3ccccc3-c3nnc(SCc4ccc(Cl)cc4)nc3O2)cc1 (stereo not given)	85% (inactive)
COc1ccc(NC(=O)c2cnc(Nc3ccc(C)c(Cl)c3)c3ccccc23)cc1OC	51% (inactive)
Cc1cccc(NC(=O)NCCn2c(=O)oc3ccc(C)cc32)c1	71% (inactive)
CC1CN(C(=O)CCC(=O)NCc2cccc(Cl)c2)c2ccccc2S1 (stereo not given)	100% (inactive)
CCOC(=O)c1c(NC(C)=O)c2c3c(sc2n1Cc1cc(C)ccc1C)CCCC3	98% (inactive)
Cc1ccc(-c2nn3c(-c4ccccc4)nnc3c3ccccc23)cc1	86% (inactive)
Cc1ccc(Cl)cc1N1CCN(C(=O)C2CCN(Cc3nc(-c4cccc(Cl)c4)oc3C)CC2)CC1	-8% (active)
COc1ccc(CNC(=O)c2ccc3c(c2)N(C)C(=O)C2CCCCN32)cc1OC (stereo not given)	75% (inactive)
COc1ccccc1/C=C/c1nc(C#N)c(NCCc2ccccc2)o1	71% (inactive)
Cc1ccccc1-c1nc2cc(NC(=O)COc3ccc(F)cc3)ccc2o1	56% (inactive)
CC(C)CN(CCNC(=O)CCN1N=C(c2ccccc2)CCC1=O)CC(C)C	84% (inactive)
COC(=O)c1cccc(CN2C(=O)SC(Nc3ccccc3C)C2=O)c1 (stereo not given)	133% (inactive)
CCCNC(=O)CN1C(=O)COc2ccc(S(=O)(=O)N3CCCC3)cc21	86% (inactive)
COc1ccc(S(=O)(=O)N2CCN(c3ccccc3OC)CC2)cc1-c1noc(C)n1	110% (inactive)
O=C(Nc1cccc(Cl)c1)c1cc(-c2ccc3c(c2)OCO3)on1	77% (inactive)
CCc1cccc(NC(=O)c2ccc(CN3C(=O)C(C)=C(c4ccc(OC)cc4)S3(=O)=O)cc2)c1	71% (inactive)
Cc1ccc(-n2nc(CO)c(C(=O)NCC(c3ccccc3)c3ccccc3)n2)cc1	90% (inactive)
CCn1c2c(c(=O)n3ncc(C(=O)N4CCN(c5ccc(C(C)=O)cc5)CC4)c13)CN(Cc1ccc(OC)cc1)CC2	126% (inactive)
COc1ccc(-c2nc(C)c(CCNC(=O)C(=O)Nc3c(C)cccc3C)s2)cc1OC	85% (inactive)
COc1ccc(CNC(=O)CN2C(=O)CCn3nc(-c4ccccc4)cc32)c(OC)c1	69% (inactive)
Cc1cc(C)c(C#N)c(S(C)(=O)=O)n1	106% (inactive)
CC(C)(C)OC(=O)N1CCC(c2nnc(SCc3ccccc3F)o2)CC1	57% (inactive)
CCOc1ccc(NC(=O)CSc2ccc(-c3sc(-c4ccccc4)nc3C)nn2)cc1	15% (active)

Compound	survival
CCOC(=O)c1ccccc1NC(=O)CSc1nccn1Cc1ccco1	75% (inactive)
COc1ccc(N2CCN(C(=O)c3cc(-c4ccc(C)c(F)c4)on3)CC2)cc1	92% (inactive)
CSc1ncc(C(=O)NCc2cccc(F)c2)c(-c2ccccc2)n1	70% (inactive)
Cc1ccc(C(=O)N2CCC(C(=O)O)CC2)cc1	90% (inactive)
Cc1ccc(C)c(N2CCN(C(=O)c3cc4c(=O)n(Cc5cccnc5)ccc4nc3C)CC2)c1	46% (active)
Cc1ccc2nc(NC(=O)CSc3cc(C)[nH]c(=O)n3)sc2c1	79% (inactive)
O=C(NCCN1CCN(c2ccccc2)CC1)Nc1ccccc1Br	87% (inactive)
COc1ccc(NC(=O)c2csc3c2CCCCC3)cc1	70% (inactive)
C=CCn1c(Br)nc2c1c(=O)n(C)c(=O)n2C	73% (inactive)
Cc1ccc(-c2noc(CNC(=O)COc3cc(C)c(Br)c(C)c3)n2)cc1	80% (inactive)
CCCCN1CC(c2nc3ccccc3n2CCCCOc2cccc(C)c2C)CC1=O (stereo not given)	2% (active)
CCCCOc1ccc(-c2nnn(C(C)(C)C(=O)O)n2)cc1	99% (inactive)
COc1ccccc1N1CCN(C(=O)c2cn(C)c3ccc(S(=O)(=O)N4CCOCC4)cc3c2=O)CC1	84% (inactive)
CCOC(=O)c1ccc(NC(=O)c2sc3ccccc3c2Cl)cc1	67% (inactive)
CCC(C(=O)NC1CCCC1)N(C(=O)c1snc(C(N)=O)c1N)c1ccccc1 (stereo not given)	73% (inactive)
Cc1nc(N2CCN(C(=O)c3ccco3)CC2)c2c3c(sc2n1)CC(C(C)(C)C)CC3 (stereo not given)	77% (inactive)
Cc1ccc(NC(=O)CSc2nc3ccccc3n2CC(=O)N2CCC(C)CC2)cc1C	17% (active)
O=C(/C=C\c1ccco1)Oc1cccc2cccnc12	2% (active)
O=C(CCS(=O)(=O)c1nc(-c2ccc3c(c2)OCO3)cc(C(F)(F)F)n1)Nc1ccc(F)c(Cl)c1	23% (active)
COc1ccccc1OC(C)C(=O)Nc1ccc(-c2nc3ccccc3s2)cc1 (stereo not given)	64% (inactive)
CCN1CCN(Cc2c(O)ccc3oc(C)c(C(=O)Nc4ccc(OC)c(Cl)c4)c23)CC1	66% (inactive)
CCc1nnc2c3ccccc3nc(Nc3cc(C)cc(C)c3)n12	26% (active)
CC1=C(c2ccc(C(C)C)cc2)S(=O)(=O)N=C1N1CCC(C(=O)NCc2ccc(C)o2)CC1	67% (inactive)
Cc1ccc(Sc2c(C)nn(C(C)(C)C)c2OC(=O)CC(C)C)cc1	-9% (active)
Cc1ccc(-n2c(=O)c3ccc(C(=O)NCc4ccco4)cc3n(Cc3ccc(Cl)cc3)c2=O)cc1	77% (inactive)
